Source: PubChem BioAssay
AMA1 RON2 block: disrupts binding of P. falciparum AMA1 to RON2 | AlphaScreen AMA1-biotinylated RON2 peptide binding | Potency, µM (series often up to 58.2 µM), for inactives: at the top dose activity change, negative = inhibition, most hits filed as inhibitors | actives 0.2% (n = 360,000) | AID 720542;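 further: 0% = vehicle wells and -100% = peptide control; nearly all actives have a fitted effect of over 45% in size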
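AMA1 (3D7) with his tag at 25 nM final met compounds first, then biotinylated RON2 peptide at 25 nM; detection used donor plus acceptor beads, 10 µg/mL apiece, read by AlphaScreen after 30 min at room temperature.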
Pf growth 48h: P. falciparum growth inhibition at 48 hours (one generation). P. falciparum luciferase growth in erythrocytes, 48 h. Potency, µM (titrated, usually from 28.7 µM), for the others: at the highest dose activity change, negative = inhibition, actives largely listed as inhibitors. actives 5.9% (n = 310,000). AID 504832; further: on the % scale 0 is the no-effect control and ±100 the full control effect
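In quantitative HTS format, infected erythrocytes bearing luciferase-reporter parasites were treated for a single generation at 37 C. Luminescence after adding detection reagent served as the growth measure.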
NS1 function inh: influenza NS1 inhibition; Potency, µM (doses to about 46.1 µM), inactives show at the top dose activity, positive = more growth; actives 0.4% (n = 270,000); AID 2326; calls by dose curve; further: actives are rising curves; nearly all actives have a fitted effect of over 50% in size
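Growth recovery, yeast-based: influenza A NS1 expressed in S. cerevisiae causes slow growth, and suppressors are detected by OD600. The parent strain without NS1 is used as positive control.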
Pf growth 96h: P. falciparum growth inhibition at 96 hours. P. falciparum luciferase reporter growth, 96 h. Potency, µM (doses to about 28.7 µM), for the others: top-dose activity change, negative = inhibition, actives largely listed as inhibitors. actives 6.9% (n = 320,000). AID 504834; further: on the % scale 0 is the no-effect control and ±100 the full control effect
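Erythrocytes infected with luciferase-expressing P. falciparum were dispensed at 2% hematocrit and 0.05% parasitemia (final), then incubated with compounds 96 hours at 37 C in 5% CO2. Luminescence after detection reagent addition reported growth.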
HCV inhibitor: inhibitors of hepatitis C virus infection | actives 3.4% (n = 340,000) | AID 651820 | Huh7.5.1 HCVcc-Cre infection, luciferase reporter, 44 h | Potency, µM (doses to about 41.8 µM), for inactives: at the top dose activity change, negative = inhibition, actives largely listed as inhibitors; further: on the % scale 0 is the no-effect control and ±100 the full control effect
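Luciferase read-out (15 sec integration) after a 15 min room-temperature substrate step quantifies HCVcc-Cre infection. Cells, 1,000 per well, had compound added 4 h post-plating, then virus at ~0.5 moi, and were cultured 44 h.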
SARS PLP yeast: inhibitors of SARS-CoV papain-like protease in yeast; S. cerevisiae expressing SARS-CoV PLpro, growth rescue; Potency, µM (doses to about 32.9 µM), for the others: top-dose activity, positive = growth rescue, hits mostly activators; actives 0.19% (n = 330,000); calls by dose curve; further: 0% is about no effect; nearly all actives have a fitted effect of over 55% in size
Starred values were filed as active, the others as inactive; ? = inconclusive; . = not tested or not shown; ! = a repeat was not active; [ ] = remark or other dose. This is a sample that favours compounds with a hit; in the whole collection about 12% have one here. Unless noted, the call rests on the fitted dose curve; in most records, active means well fitted curve in the direction sought with a large enough effect; inconclusive means small, poorly fitted or top-dose-only effect, or another doubt; inactive means no such curve, though single readings can be large; an effect the other way counts as inactive or inconclusive. Potency means the concentration at half of the fitted maximal effect.

SMILES | AMA1 RON2 block | Pf growth 48h | NS1 function inh | Pf growth 96h | HCV inhibitor | SARS PLP yeast
CC(=O)O[C@@]12CO[C@@H]1C[C@H](O)[C@@]1(C)C(=O)[C@H](O)C3=C(C)[C@@H](OC(=O)[C@H](O)[C@@H](NC(=O)c4ccccc4)c4ccccc4)C[C@@](O)([C@@H](OC(=O)c4ccccc4)C12)C3(C)C (stereo partly specified) | 0% | 0.074µM* | -27% | 0.074µM* | -6% | -2%
CCc1cc(C)cc(OCCNC(=O)c2cncc(Br)c2)c1 | -2% | . | -13% | ? | 10µM* | -15%
O=C(C1CCN(S(=O)(=O)c2cnc[nH]2)CC1)N1CCN(c2ccc([N+](=O)[O-])cc2)CC1 | -5% | 10% | 0% | 16% | 18% | -1%
S=C(Nc1ccccn1)c1ccccn1 | -34% | ? | -14% | 6.6µM*! | 13% | -3%
Nc1c2ccccc2nc2ccccc12 | 36% | 5.2µM* | -8% | 4.7µM* | 5µM* | -2%
COc1ccc(N=C2C(=Nc3ccc(OC)cc3)N(c3ccc(OC)cc3)C(=S)N2C(=O)c2ccc(OC)cc2)cc1 | 16% | ? | 9% | 25% | -17% | 19%
CSCCC(NC(=O)COc1ccccc1)C(=O)OC(C)C(=O)Nc1ccccc1C (stereo unspecified) | 3% | 10% | . | 28% | -5% | 3%
Cc1ccc(NC(=S)/N=C(\N)Nc2nc(C)c3cc(C)ccc3n2)c(C)c1 | 33% | ? | 16% | ? | 2.8µM* | ?
COc1ccc(OC)c(Nc2nc(-c3ccccc3O)nc3ccccc23)c1 | -30% | -3% | -3% | ? | ? | 0%
COc1ccc(C2Nc3ccccc3C(=O)N2c2ccc(C)cc2)cc1Cn1cc([N+](=O)[O-])cn1 (stereo unspecified) | -7% | ? | ? | -73% | -26% | 4%
COc1ccc(Cn2cc3c(-c4ccc(F)cc4)nnc-3c3cc(OC)c(OC)cc32)cc1 | -20% | 0.15µM* | 13% | 0.15µM* | ? | 3%
C/C(=N\NC(=O)c1cc(-c2cccs2)nc2ccccc12)c1ccccn1 | -32% | ? | -8% | ? | 0.56µM* | -19%
CCOC(=O)C1CCN(c2ncnc3c2oc2ccccc23)CC1 | -3% | 14% | -59% | 12µM* | -25% | -3%
Cc1cccc(NC(=O)c2snc3c(=O)[nH]cnc23)c1 | . | 11% | -4% | 6.6µM* | . | -12%
NC(CCc1ccccc1)c1csc(NC(=O)NCC2CCCCC2)n1 (stereo unspecified) | 47% | . | . | . | . | .
O=C1Oc2ccccc2C(=O)/C1=C\N1C(=O)N/C(=C\c2ccccc2O)C1=O | . | . | 3% | . | . | .
O=C(NCc1ccccc1F)Nc1ccc([N+](=O)[O-])cc1 | 10% | -5% | . | 13µM* | -26% | 1%
Cc1cccc(NNC(=O)c2c(F)cccc2Cl)c1 | -7% | 3% | 3% | 19% | ? | -2%
CN(C)C(CNC(=O)C1CCN(S(=O)(=O)c2ccccc2C(F)(F)F)CC1)Cc1ccccc1 (stereo unspecified) | 5% | ? | . | 9.3µM* | -9% | 9%
O=c1[nH]c(-c2ccccn2)nc2ccccc12 | -25% | -54% | -18% | ? | ? | 1%
Nc1ccc2ccccc2c1 | ? | . | . | . | -11% | .
Oc1ccc(Br)cc1CN1CCCCCCC1 | -25% | 1.7µM* | -9% | . | 4% | 1%
Cc1ccc(CNCCc2ccccc2F)cc1 | -4%[11.6 µM] | 10% | -13% | 58% | 0% | 12%
O=C(O)C1CCN(c2nc(-c3ccccc3)nc3c2oc2ccccc23)CC1 | 5% | ? | -82% | 12µM* | -7% | -15%
CC1(C)Cc2cccc(Oc3ccc(S(=O)(=O)N4CCCC4)cn3)c2O1 | -3% | 12µM* | . | ? | ? | 0%
SMILES | AMA1 RON2 block | Pf growth 48h | NS1 function inh | Pf growth 96h | HCV inhibitor | SARS PLP yeast
Cn1c(=O)c2c(ncn2CC(=O)OCC(=O)Nc2cccc(Cl)c2)n(C)c1=O | 3% | 13% | . | 0% | 0% | 2%
O=C(NCCOc1ccccc1)c1cccc2c1C(=O)c1ccc(Cl)cc1S2(=O)=O | -3% | 21% | . | -2% | 10µM* | 2%
Cc1ccc(C(=O)N2CCN(c3ccc(NC(=O)COc4ccccc4C)cc3)CC2)cc1 | -27% | 8.3µM* | 9% | ? | 11µM* | 0%
Nc1c(C(=O)NCc2ccco2)c2nc3ccccc3nc2n1CCc1ccc(F)cc1 | 29% | . | ? | ? | -18% | 12%
C/C(=N\NC(=O)c1cccc(C)c1O)c1ccc(NC(=O)Cc2ccccc2)cc1 | 27% | 5% | -9% | 17% | 4% | 2%
CCCCN(CC)C(=O)c1oc2ccc(S(=O)(=O)N3CCCC3)cc2c1C | 1% | ? | -23% | 13µM* | ? | 2%
COc1ccc(-c2ccc3c(c2)S(=O)(=O)c2cccc(C(=O)NC[C@@H]4CCCO4)c2C3=O)cc1OC | -20% | 13µM* | . | ? | ? | -3%
Cc1cc(C)c2nc(Nc3nc(-c4ccccc4)cc(=O)[nH]3)nc(C)c2c1 | -6% | 1.7µM* | 1% | 3.7µM* | ? | 1%
Cc1cc(-c2ccc(C)c(S(=O)(=O)N3CCN(c4ccc(F)cc4)CC3)c2)on1 | -3% | ? | 0% | ? | ? | 0%
Cc1ccc(C2(c3ccccc3)NC(=O)N(CC(=O)NCc3ccccc3)C2=O)cc1C (stereo unspecified) | -1% | ? | . | ? | ? | 2%
NC(=O)c1nsc(C(=O)N(c2ccccc2)C(C(=O)NCC2CCCO2)c2cccs2)c1N (stereo unspecified) | 7% | -3% | 1% | ? | -5% | 1%
Cc1ccc(-c2ccc(C(=O)O)[nH]2)cc1 | -7% | 30% | -156% | 6.6µM* | 17% | 3%
Cn1c(=O)c(=O)n(C)c2cc(S(=O)(=O)N3CC(=O)N(CCc4ccccc4)C(=O)C3)ccc21 | 6% | 11% | 2% | 2% | 11% | 0%
COCCn1c(C)nnc1SCC(=O)NNC(=O)c1ccc(Cl)cc1 | 7% | 14% | 0% | 16% | 0% | -2%
c1ccc(Nc2ccc(-n3ccnc3)nn2)cc1 | -7% | ? | -4% | 20% | 11% | -1%
O=C(C1=C[C@H](c2ccc3c(c2)OCO3)C[C@H](OCc2ccc(CO)cc2)O1)N1CCN(Cc2ccc3c(c2)OCO3)CC1 | ? | 4.1µM* | -18% | 13µM* | 35µM* | -1%
CCCc1cc(C(=O)N/N=C/c2cccn2C)cs1 | -12% | -22% | -9% | 2% | 7% | 0%
Cc1cccc2sc(NNC(=O)c3cc(-c4cccs4)nc4ccccc34)nc12 | 39% | ? | 22% | 4.1µM* | ? | 14%
CCc1cc(=O)oc2cc(OCC(=O)NCCCN3CCCC3=O)c(Cl)cc12 | -6% | ? | -1% | 12µM* | -17% | 1%
Cc1ccccc1CN(C)c1ccc(S(=O)(=O)N2CCN(C)CC2)cn1 | -7% | -11% | . | 20% | 15% | 5%
CCOC(=O)C1=NNC(C(=O)c2ccc(Cl)cc2)C1c1ccccc1 (stereo unspecified) | 3% | 3% | 6% | 0% | 18% | 12%
Clc1ccc([C@H](Cn2ccnc2)OCc2c(Cl)cccc2Cl)c(Cl)c1 | . | 6.4µM* | . | 2µM* | . | .
